Compound activity (PubChem)
Shown are actives, neighbours in structure and some others; about 1.2% of the full set was active somewhere.
TNF necrop inh = inhibitors of TNF-alpha triggered necroptosis, primary screen, cell-based, Jurkat FADD-/-, single concentration. Jurkat FADD-/- TNF necroptosis rescue, ATP luminescence, 24 h; 0 = TNF only, 100 = no-TNF cells. activation (protection from cell death), % at 10 µM. 220,000 tested, 0.068% active. AID 463075, 2010;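 active = activation, meaning protection from cell death, of at least 50% relative to plate controls; inactive = activation below 50%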;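 also: necroptosis triggered by 40 ng/mL TNF-alpha added together with compound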
EBV gp42 block = Epstein-Barr virus gp42 inhibitors, primary screen, biochemical, uHTS, fluorescence polarization. Glycoprotein 42 (Epstein-Barr virus (strain AG876)), Q1HVG2. Fluorescence polarization binding assay, mP read-out. inhibition, % (tested at 21.74 µM). 220,000 tested, 0.42% active. AID 1085, 2008; in the data active = inhibition above about 50%
Target sequence (Q1HVG2 whole entry, looked up): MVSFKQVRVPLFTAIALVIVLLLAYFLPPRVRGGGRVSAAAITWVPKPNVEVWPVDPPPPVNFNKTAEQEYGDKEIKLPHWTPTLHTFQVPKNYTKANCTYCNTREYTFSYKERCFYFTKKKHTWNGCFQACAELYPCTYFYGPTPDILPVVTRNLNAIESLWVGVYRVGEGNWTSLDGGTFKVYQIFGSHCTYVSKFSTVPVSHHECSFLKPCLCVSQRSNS
L929 necroptosis = inhibitors of zVAD-triggered necroptosis, primary screen, L929 cells. 220,000 tested, 0.38% active. L929 zVAD necroptosis rescue, ATP luminescence, 24 h; with zVAD 60 µM. viability rescue, % at 10 µM;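 active = activation, scaled between plate controls, above about 75%, limit read from the data; inactive = activation under that limit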
eIF4E-4G inh = eIF4E–eIF4G protein interaction inhibitors, primary screen, biochemical, uHTS, TR-FRET, eIF4GI fragment; TR-FRET eIF4E-eIF4GI(517-606) binding, 2 h; inhibition, % at 21.7 µM; 220,000 tested, 0.37% active; AID 782, 2007;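 active = inhibition above about 30%, limit read from the data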
Hits are given with their value; - = inactive; . = no result shown; [ ] = remark or other dose.

SMILES | TNF necrop inh | EBV gp42 block | L929 necroptosis | eIF4E-4G inh
COc1ccc(C(=O)CSc2nnc(CNC(=O)c3ccco3)n2C)cc1 | - | - | - | -
COC(=O)c1ccc2c(c1)NC(=O)C1CCCN21 (stereo unspecified) | . | - | . | -
COC(=O)c1sc(NC(=O)c2ccco2)nc1C | - | - | - | -
CCCCC1(C)OC(=O)C(=Cc2ccc(N(CC)CC)cc2)C(=O)O1 (stereo unspecified) | - | 74.5 | - | -
CCN(CC)S(=O)(=O)c1ccc(Cl)c(C(=O)Oc2cccnc2)c1 | - | - | - | 57.6
CCN1C(=O)/C(=C\c2ccc(-c3ccc([N+](=O)[O-])cc3OC)o2)SC1=Nc1cccc(C(=O)O)c1 | - | 81 | - | 64
COc1ccc(Nc2nc(Nc3ccc(OC)cc3)nc(SC3=NCCS3)n2)cc1 | - | - | - | -
CN1CCN(C2=C(Cl)C(=O)C(c3cnc(N4CCCCC4)s3)=C(Cl)C2=O)CC1 | - | - | - | 54[fluorescence artefact?]
Cc1ccc(/C=C2\CCC3=C2OC(N)=C(C#N)C3c2ccc(C)cc2)cc1 (stereo unspecified) | - | 58 | - | -
CCS(=O)(=O)N1CCN(c2ccc(Cl)cc2[N+](=O)[O-])CC1 | - | - | - | -
CC1=C(C#N)C(=O)NC(=O)/C1=C\c1ccc(-c2cc(C)c(C)cc2[N+](=O)[O-])o1 | - | - | - | 48
COc1ccc(/C=C/C(=O)c2cc(Cl)ccc2O)c(OC)c1 | - | - | - | -
Oc1ccc(/C=N/N=C(c2ccccc2)c2ccccc2)c(O)c1O | - | - | - | 33[fluorescence artefact?]
O=C1c2cccc3c(O)ccc(c23)C(=O)N1Cc1ccccc1 | - | 187 | - | -
COc1ccc(CCNC(=O)c2ccc(-c3ccc([N+](=O)[O-])cc3)o2)cc1OC | - | - | - | -
CCOC(=O)C(C)On1c(-c2ccccc2)nc2ccc([N+](=O)[O-])cc21 (stereo unspecified) | - | - | - | -
Cn1ccc(/C=N/N=C2/NC(=O)CS2)n1 | - | - | - | -
N#Cc1c2nc3ccccc3nc2n2cc(NC(=O)c3ccc(F)cc3)ccc12 | - | 106 | - | -
O=C1Nc2ccccc2S/C1=C/c1cccs1 | - | - | - | 74
CCc1nn2c(=O)cc(COc3ccc(/C=C4\C(=N)N5N=C(CC(C)C)SC5=NC4=O)cc3)nc2s1 | - | - | - | -
Cc1nc2ccc(Cl)cc2nc1C | - | - | - | -
CC(=O)Nc1ccc(S(=O)(=O)N(C)c2ccc(OCC(=O)OCC(=O)NCc3ccco3)cc2)cc1 | - | - | - | -
O=C1c2ccc3c4c(ccc(c24)C(=O)N1CCCCO)C(=O)N(CCCCO)C3=O | - | - | - | -
O=C(O)c1ccccc1/C=N/NC(=O)c1cc(-c2ccco2)nc2ccccc12 | - | 59 | - | 45
CC(=O)N(C(C)=O)N1C(=O)c2cccc3c(N4CCOCC4)ccc(c23)C1=O | - | - | - | -
SMILES | TNF necrop inh | EBV gp42 block | L929 necroptosis | eIF4E-4G inh
O=C(Cn1nnc2ccccc2c1=O)N[C@@H](Cc1ccccc1)C(=O)O | - | - | - | -
N#Cc1c(Cl)c(Cl)c2nnc(-c3ccc(Br)cc3)n2c1Cl | - | - | - | 36[fluorescence artefact?]
CC(=O)Nc1ccc(NC(=O)CSc2nc3nc(-c4cccs4)cc(C(F)(F)F)c3c(=O)[nH]2)cc1 | - | - | - | -
CCOCCCNc1nc2c(C)cccn2c(=O)c1/C=C1\SC(=S)N(C(C)CC)C1=O (stereo unspecified) | - | 132.8 | - | -
CCS(=O)(=O)c1ccc2oc(SCC(=O)NC3CCCC(C)C3C)nc2c1 (stereo unspecified) | - | - | - | -
CCCn1c(=C(C#N)C#N)s/c(=C2\C=Cc3ccccc3N2CC)c1=O | - | 53 | - | -
CN(C)c1ccnc2c[cH-]cc12.[Fe].c1ccc(-[c-]2[c-](-c3ccccc3)[c-](-c3ccccc3)[c-](-c3ccccc3)[c-]2-c2ccccc2)cc1 (stereo unspecified) | - | - | - | 41
CC1(C)Cc2c(c(N3CCCC3)nc3sc4c(N5CCNCC5)ncnc4c23)CO1 | - | - | - | -
COC(=O)c1c(-c2c(Cl)cccc2Cl)noc1C(=O)NNC(=O)N(C)C | - | - | - | -
CCOC(=O)Cn1c(=O)oc2cc(S(=O)(=O)NCc3cccs3)ccc21 | - | - | - | 54[fluorescence artefact?]
CC1(C)CC(=O)C2=C(C1)N(c1cccc(Cl)c1)C(=O)NC2(C(F)(F)F)C(F)(F)F | - | - | - | -
COc1ccc(/C(O)=C/c2nc3ccccc3n(-c3ccccc3)c2=O)cc1 | - | 59 | - | .
Cc1nn(-c2ccccc2)c2nc(C(Cl)(Cl)Cl)[nH]c(=O)c12 | - | - | - | -
C=CCn1c(C(CCCC)CC(O)COCC(C)C)n[nH]c1=S (stereo unspecified) | - | - | - | -
Cn1c(=O)[nH]c2cc(Cl)cnc21 | - | 63 | - | -
CC1(C(=O)OCC(=O)Nc2ccc(C(N)=O)cc2)CC1(Cl)Cl (stereo unspecified) | - | - | - | -
Cn1c(C(C)(O)C(O)c2ccccc2)nc2ccccc21 (stereo unspecified) | - | - | - | 87.5[fluorescence artefact?]
COc1ccc(/C=C2\SC(c3ccc(C)cc3)=NC2=O)cc1OC | - | 53 | - | -
COc1ccc(S(=O)(=O)n2[nH]c(=O)c(CCO)c2C)c([N+](=O)[O-])c1 | - | - | - | -
Cc1ccnc(NC(=O)Cc2ccc(F)cc2)n1 | - | - | - | 85
O=C(NNC1=Nc2cccc3cccc1c23)c1ccc(Br)cc1 | - | 60 | - | -
CC(NC(=O)CSc1nnc(CC(=O)Nc2ccc(Cl)c(Cl)c2)n1C)c1ccccc1 (stereo unspecified) | - | - | - | 43[fluorescence artefact?]
Cc1nn(C)c(C)c1CN(C)C(=O)C1c2ccccc2Oc2ccccc21 | - | 81.4 | - | -
COc1cc(/C=N/NC2=NCCCCC2)ccc1O | - | - | - | -
COc1cccc(Cn2cc(N)cn2)c1 | - | - | - | -
SMILES | TNF necrop inh | EBV gp42 block | L929 necroptosis | eIF4E-4G inh
CCn1cc(C(=O)OCC(=O)c2cc(C)n(-c3ccccc3)c2C)c(=O)c2ccc(C)nc21 | - | - | - | -
COc1ccc(S(=O)(=O)c2ccc(OC)cc2)cc1 | - | - | - | -
CCN(CC)S(=O)(=O)c1ccc(C(=O)OCCN2C(=O)c3cccc4c(N5CCOCC5)ccc(c34)C2=O)cc1 | - | 133 | - | -
Cn1cnnc1SCC(=O)Nc1sc2c(c1C(N)=O)CCC2 | - | 65 | - | -
NC(=S)c1cc2cc(Cl)ccc2oc1=O | - | - | - | -
CCC1=NN2C(=N)/C(=C\c3ccc(OCc4cc(=O)n5nc(CC)sc5n4)c(OC)c3)C(=O)N=C2S1 | - | 63 | - | -
Cc1cc(O)c(C(C)C)cc1N=Nc1ccccc1C(=O)O | - | - | - | -
Cc1ccc(OCC(=O)NC(=S)Nc2ccc3c4c(cccc24)CC3)cc1 | - | - | . | -
COC(=O)CCCCCN1C(=O)/C(=C\c2ccncc2)SC1=S | - | - | - | -
COc1cccc(C2=NOC(C(=O)N3CCN(C(=O)c4ccco4)CC3)C2)c1 (stereo unspecified) | - | - | 77 | -
CCOC(=O)N1CCc2c(sc3nc4n(c(=O)c23)N=C(c2ccc(OC)cc2)CS4)C1 | - | - | - | -
O=c1c2ccccc2sn1-c1ccc(S(=O)(=O)N2CCCC2)cc1 | - | - | - | -
